Molecules are shown by their SMILES. “And” between values parts separate entries of the source, which are not always exact repeats. Identical values can stand only once. More than one record can exist for a structure, and the calls need not agree. The source made the active and inactive calls. How the source made its calls: active means hit-call score of the fitted dose curve at least 0.9, where 1 is the maximum; inactive means score below 0.9.

The assay can be described thus: CCTE_Shafer_MEA_dev_correlation_coefficient_mean: CCTE's Neural Network Formation Assay for Mean Correlation Coefficient, Shafer Lab (AID 2284093).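 On AC50: well mean pairwise spike train correlation integrated as AUC over recording days 5 to 12.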 The procedure:
CCTE_Shafer_MEA_dev assay is conducted using Axion Biosystems 48 well microelectrode array (MEA) plates and Maestro recording system. Each well of the MEA plate contains a grid of 16 microelectrodes embedded in the culture surface. Electrically active cells, such as neurons, can be cultured over the electrodes, and electrical activity in these cells can be recorded extracellularly. The spontaneous firing of neurons is captured from each electrode on a microsecond timescale providing both temporally and spatially precise data. […] The CCTE_Shafer_MEA_dev assay uses primary cultures of rat cortical neurons. Recordings are made on days post-plating 5, 7, 9 and 12. As these cultures mature over time, neural networks develop functional activity and form cohesive networks in which electrical activity can be highly coordinated. CCTE_Shafer_MEA_dev_correlation_coefficient_mean is 1 of 19 assay components of the CCTE_Shafer_MEA_dev assay. It measures the correlation coefficent of spikes (action potential firings) between every pair of electrodes in a well during a recording in a microelectrode array (MEA) using Axion Biosystems Maestro 768 channel amplifier with the AxIS adaptive spike detector. The pairwise correlations are averaged across active electrodes to report a well-mean value. To collapse across multiple recordings made on days post-plating 5, 7, 9 and 12, the trapezoidal area-under-the-curve of the component is calculated.Data from the assay component CCTE_Shafer_MEA_dev_correlation_coefficient_mean was analyzed into 1 assay endpoint. This assay endpoint, CCTE_Shafer_MEA_dev_correlation_coefficient_mean, was analyzed in the negative analysis fitting direction relative to DMSO as the negative control and baseline of activity. Using a type of functional reporter, gain or loss-of-signal activity can be used to understand electrical activity.
On the day prior to culture, each well was coated thoroughly with 150 uL of 0.05% polyethyleneimine (PEI, Sigma Cat P3143) in 50 mM HEPES (Sigma Cat H7523) at a pH of 8. The plate was incubated at 37C for one hour. PEI was rinsed out with 500 uL of sterile water three times. Plates were stored at 4C until the day of culture. This culture was plated at a seeding density of 1.5 x 10^5 cells/well on a 48-well MEA plate, prepared as described above. Cells were administered via a 25 uL media/laminin ([…]; Sigma Cat L2020-1MG) drop directly onto the microelectrode array, as adding the cells with the laminin results in better attachment than pre-coating with laminin. After 2 hours, an additional 475 uL of cortical media was added and the cells returned to the incubator. Exposure starts at day 0 of plating and is continued over twelve days of network development until the experiment is terminated. Cells are fed with fresh medium on DIV 5 and 9, following the recordings on those days. The entire volume of media in the well is exchanged and any vehicle or compound treatment is renewed. Complete details are found in OP-NHEERL/ISTD/SBB/TJS/2015-03-r0 (available on request, email shafer.tim@epa.gov). Measurement of the electrical activity is non-invasive, and recordings can be made from the same plate over multiple different days of the culture. In cortical neurons, this allows for the measurement of extracellular action potentials over the period during which networks form in the MEA plate.
As to `ClC(Cl)=C(c1ccc(Cl)cc1)c1ccc(Cl)cc1`, the AC50 (usually the concentration at which the activity in the assay is half-maximal) was 3.9 µM (active).

With `O=C(O)C(F)(F)C(F)(F)C(F)(F)C(F)(F)C(F)(F)C(F)(F)C(F)(F)C(F)(F)F`, the outcome was inactive.

Take `COc1ccc(O)c(C(C)(C)C)c1`: the molecule was called inactive.

For `CO/C=C(/C(=O)OC)c1ccccc1COc1cccc(C(F)(F)F)n1`, the AC50 was 244 nM (active) and 459 nM (active).

Regarding `NS(=O)(=O)C(F)(F)C(F)(F)C(F)(F)C(F)(F)C(F)(F)C(F)(F)C(F)(F)C(F)(F)F`, the call was inactive and the AC50 was 22.6 µM (active).

With `O=S(=O)(O)C(F)(F)C(F)(F)C(F)(F)C(F)(F)C(F)(F)C(F)(F)F`, the outcome was inactive.

In the case of `ClC1=C(Cl)[C@]2(Cl)[C@@H]3[C@H]4C[C@H]([C@@H]5O[C@H]45)[C@@H]3[C@@]1(Cl)C2(Cl)Cl`, the molecule was classed as inactive.

Regarding `CCOP(=S)(OCC)SCSC(C)(C)C`, the concentration at half-maximal activity (AC50) is 23.3 µM (active) and 24.2 µM (active).

As for `ClC1=C(Cl)[C@]2(Cl)[C@@H]3[C@@H]4C[C@@H]([C@H]5O[C@@H]45)[C@@H]3[C@@]1(Cl)C2(Cl)Cl`, the half-maximal activity concentration (AC50) is 23.6 µM (active).

As for `ClC1=C(Cl)[C@]2(Cl)[C@@H]3[C@@H](Cl)[C@H]4O[C@H]4[C@@H]3C1(Cl)C2(Cl)Cl`, the AC50 was 27.5 µM (active).

Take `Oc1ccc(C(c2ccc(O)cc2)(C(F)(F)F)C(F)(F)F)cc1`: the result was inactive.

As for `O=S(=O)(O)C(F)(F)C(F)(F)C(F)(F)C(F)(F)F`, the molecule was classed as inactive.

With `O=C(O)C(F)(F)C(F)(F)C(F)(F)C(F)(F)C(F)(F)F`, the molecule was called inactive.

Take `C=CC(N)=O`: the result was inactive.

Regarding `Clc1ccc(C(c2ccccc2Cl)C(Cl)(Cl)Cl)cc1` (stereo not drawn), the AC50 is 0.199 µM (active).

For `c1cc2ccc3cccc4ccc(c1)c2c34`, the call was inactive.

Consider `CCC(C)(c1ccc(O)cc1)c1ccc(O)cc1`, for which the molecule was classed as inactive.
